Screening data as filed in PubChem BioAssay.
Only some compounds are listed: those with a hit (about 21% of all), similar ones and a draw of the others.
HCV inh – HCV inhibition; Huh7.5.1 HCVcc-Cre infection, luciferase reporter, 44 h; Potency, µM (doses to about 41.8 µM), inactives show at the highest dose activity change, negative = inhibition, usual class: inhibitors; actives 3.4% (n = 340,000); AID 651820; also: potency is read from the fitted curve at half-maximal effect; % is scaled to controls: 0 for no effect and ±100 for the full control effect
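Luciferase read-out (15 sec integration) after a 15 min room-temperature substrate step quantifies HCVcc-Cre infection. Cells, 1,000 per well, had compound added 4 h post-plating, then virus at ~0.5 moi, and were cultured 44 h.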
Shiga toxin inh – Shiga toxin inhibition | inhibition, % at 38.7 µM | Vero cells, Shiga toxin protein synthesis inhibition reporter | AID 2315 | actives 9.2% (n = 290,000); in the data active = inhibition mostly above about 28%, no sharp cut-off; inactive = mostly below about 43%; also: 0% is about no effect
Cycloheximide cs – counter-screen hit for Shiga toxin inhibitors, cycloheximide | cell reporter, cycloheximide protein synthesis inhibition counterscreen | actives 12% (n = 300,000) | AID 2314 | max response, %; in the data active = max response mostly above about 13%, no sharp cut-off; inactive = mostly below about 14%; also: read at 38.3 µM for the half of the compounds with a filed dose; 0% is about no effect
Pf growth 48h – inhibits P. falciparum growth in the first generation, 48 h | P. falciparum luciferase growth in erythrocytes, 48 h | Potency, µM (doses to about 28.7 µM), for inactives: at the top dose activity change, negative = inhibition, most hits filed as inhibitors | actives 5.9% (n = 310,000) | AID 504832; also: potency is read from the fitted curve at half-maximal effect; % is scaled to controls: 0 for no effect and ±100 for the full control effect
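A one-generation exposure of luciferase-tagged malaria parasites in RPMI 1640/Albumax erythrocyte culture, 37 C and 5% CO2. Inhibition is inferred from decreased luminescence after adding detection reagent.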
Pf growth 96h – P. falciparum growth inhibition at 96 hours; P. falciparum luciferase reporter growth, 96 h; Potency, µM (top dose mostly 28.7 µM), for the others: at the top dose activity change, negative = inhibition, hits mostly inhibitors; actives 6.9% (n = 320,000); AID 504834; also: potency is read from the fitted curve at half-maximal effect; % is scaled to controls: 0 for no effect and ±100 for the full control effect
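96 h incubation, 37 C, 5% CO2, of luciferase-reporter P. falciparum-infected RBCs (2% hematocrit, 0.05% parasitemia final) with test compounds; endpoint luminescence.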
AMA1 RON2 block – AMA1-RON2 (P. falciparum) interaction inhibition; AlphaScreen AMA1-biotinylated RON2 peptide binding; Potency, µM (titrated, usually from 58.2 µM), without a hit: top-dose activity change, negative = inhibition, hits mostly inhibitors; actives 0.2% (n = 360,000); AID 720542;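 also: potency is read from the fitted curve at half-maximal effect; 0% = vehicle wells and -100% = peptide control; nearly all actives have a fitted effect of over 45% in size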
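AMA1 (3D7) with his tag at 25 nM final met compounds first, then biotinylated RON2 peptide at 25 nM; detection used donor plus acceptor beads, 10 µg/mL apiece, read by AlphaScreen after 30 min at room temperature.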
Active calls of the source: *; i = inactive; ? = inconclusive; / = not tested or not shown; [ ] = dose if it differs, or a comment. Unless noted, calls follow the shape of the dose curve; as a rule, active = well fitted curve in the direction sought with a large enough effect; inconclusive = small, poorly fitted or top-dose-only effect, or another doubt; inactive = no such curve, though single readings can be large; an effect the other way counts as inactive or inconclusive.

SMILES	HCV inh	Shiga toxin inh	Cycloheximide cs	Pf growth 48h	Pf growth 96h	AMA1 RON2 block
CCCNC(=O)C(Cc1ccccc1)NC(=O)c1ccc(-c2ccccc2)cc1 (stereo not given)	-4%	/	/	0%	1.5µM*	25%
CS(=O)(=O)Nc1ccc(C(=O)NCCC2=CCCCC2)cc1	9%	144*	55*	61%	/	0%
CN(C(=O)Oc1cccc2cccnc12)c1ccccc1	11%	19	4	-22%	?	-2%
CN1CCN(C(=O)C2CC(c3c(F)cccc3Cl)=NO2)CC1 (stereo not given)	9%	15	10*	14%	/	-1%
COc1ccc(-c2nnc3n2CCCCC3)cc1OC	4%	-4	-6	24%	23%	0%
O=c1c2ccccc2nc(/C=C/c2ccc3c(c2)OCO3)n1CCCO	-14%	47	24*	13%	31%	10%
COc1ccccc1-c1ccc([C@@H]2C[C@H]3[C@@H](CN2)CON3C)cc1	/	/	/	/	/	-3%
Clc1cccc2c3c([nH]c12)CCNC3	?	-5	-1	13%	0.59µM*	-5%
Cn1c(SCCOc2ccccc2F)nc2ccccc2c1=O	15%	30	16	?	54%	0%
Cc1nn(-c2ccccc2)c(C)c1/C=C/C(=O)OCC(=O)Nc1ccc(S(N)(=O)=O)cc1	-8%	/	/	1%	20%	-5%
O=c1ccn([C@@H]2O[C@H](CNCC3=Cc4cc(O)ccc4OC3)[C@@H](O)[C@H]2O)c(=O)[nH]1	4%	/	/	/	/	7%
Cc1ccc(N)c(C(=O)c2ccc(Br)cc2)c1	9%	30	25	29%	-7%	16µM*
CCCCC/C=C\C[C@@H](O)/C=C/C=C/C=C\[C@@H](O)CCCC(=O)O	/	i	7	/	/	/
CC(C)COc1ccc(C(=O)NCc2ccco2)cc1	?	36*	14*	12µM*	/	5%
CC(=O)c1ccc(C(=O)N2CCc3c([nH]c4ccccc34)C2c2ccccn2)s1 (stereo not given)	4%	8	5	?	?	?
CC(/C=N/Nc1nc(C)cc(C)n1)=C\c1ccc(C(C)C)cc1	-10%	59*	35*	10µM*	?	36%
O=C(O)c1ccc(COc2ccc([N+](=O)[O-])cc2)o1	13%	26	11	35%	235%	6%
O=C(CCc1nc2ccccc2c(=O)[nH]1)Nc1cc(C(F)(F)F)ccc1N1CCOCC1	-16%	/	/	-2%	-17%	-13%
O=C(CCl)N=c1sccn1Cc1ccc(Cl)cc1Cl	0.56µM*	18	28*	?	12µM*	6%
CC(C)CCNC(=O)C1(C)CCN1Cc1ccc2ccccc2c1 (stereo not given)	/	/	/	/	/	-4%
C[C@@H]1CC2C3CCC4=CC(=O)C=C[C@]4(C)[C@@]3(F)[C@@H](O)C[C@]2(C)[C@@]1(O)C(=O)COC(=O)c1cccc(S(=O)(=O)O)c1 (stereo not given in full)	/	/	/	-2%	1%	/
COC(=O)C1=C(c2ccc(F)cc2OCc2ccccc2)C[C@@H]2CC[C@H]1N2C(=O)N1CCC(O)(c2ccc(Cl)cc2)CC1	?	/	/	/	/	-3%
CC1(CC(=O)N/N=C/c2ccc(-c3ccc(Cl)cc3)o2)OCCO1	-11%	13	15*	55%	?	-10%
COc1cccc(/C=C/C(=O)c2c(O)cc(C)oc2=O)c1O	8%	97	23	/	-12%	16%
COCCSc1ccccc1C(=O)Nc1nccs1	3%	22	-1	-2%	/	-1%
SMILES	HCV inh	Shiga toxin inh	Cycloheximide cs	Pf growth 48h	Pf growth 96h	AMA1 RON2 block
CCn1ccnc1CNCc1ccc(OCC(O)CN(C)Cc2ccccc2)cc1 (stereo not given)	-24%	22	8	?	162%	81%
O=c1oc2ccccc2cc1-c1cn2ccccc2n1	?	9	-1	2%	-21%	27%
O=C(N/N=C/C(Cl)=C\c1ccccc1)c1ccco1	-16%	113*	48*	1.9µM*	3.7µM*	12%
O=C(C1CC(c2ccc(F)cc2)=NO1)N1CCc2ccccc2C1 (stereo not given)	-1%	33	21	/	0%	-5%
COc1cccc(CNC(=O)CNC(=O)c2cccs2)c1	-1%	-6	1	11%	?	-11%
CCCCCCCCC(C)O (stereo not given)	/	-5	-5	/	/	/
Cc1ccc(F)c(S(=O)(=O)NC(=O)C2(C)CCN2C(=O)C/C=C/c2ccccc2)c1 (stereo not given)	/	/	/	/	/	4%
COc1ccccc1C1=NC(c2ccc(C)cc2)N=C1C (stereo not given)	-12%	131*	39*	118%	238%	0%
Nc1nc(Nc2ccccc2)sc1C(=O)c1ccccc1	?	90*	36*	-17%	6%	-18%
CC1CCN(CCOCCOc2ccccc2-c2ccccc2)CC1	?	-12	-2	?	21%	?
O=C(Cc1ccc(-c2ccccc2)cc1)Nc1ncccc1O	-12%	80*	37*	75%	69%	52%
CCOc1ccccc1C(=O)Nc1nnc(COC)s1	7.1µM*	22	21*	13%	-22%	0%
O=S(=O)(c1ccc(Cl)cc1)N1CCCCCC1	8%	13	-3	1%	3%	9%
O=C(CSc1nnnn1C1CCCCC1)NCc1ccco1	34%	-6	1	13%	?	-1%
Nc1nc(-c2ccc3c(c2)CCCC3)cs1	-16%	93*	36*	354%	346%	-29%
Cc1ccc(-c2cc(C(F)(F)F)n3nc(C(=O)NCCCn4ccnc4)cc3n2)cc1C	5µM*	-8	2	?	?	3%
Clc1ccc2[nH]c3c(c2c1)CNCC3	?	-6	-6	4%[0.00184 µM]	?	-10%
O=C(NC(=S)NN1CCCCC1c1cccnc1)c1ccc(Br)cc1 (stereo not given)	-23%	27	11	0%	?	36%
CCCCCCn1c(/C=C/c2ccccc2)nc2ccccc21	/	101*	47*	/	/	/
COc1ccc(OC)c(N2Cc3ccccc3C2=N)c1	9%	23	1	6%	5.9µM*	-6%
CCN(CC(=O)Nc1c(F)cccc1F)C(=O)CCCSc1nc2ccccc2[nH]1	/	/	/	/	/	-7%
